Reference: PubChem BioAssay (Tox21)
“And” between values parts separate entries of the source, which are not always exact repeats. Identical values can stand only once. Records with an inconclusive call do not appear. Where a call stands in place of a potency, no number is given. Where a structure was tested more than once in an assay, its records may differ in their call. The source made the active and inactive calls. Unless noted, the call rests on the fitted dose curve; in most records, active means well fitted curve in the direction sought with a large enough effect in the repeat runs; inconclusive means weak or mixed curves; inactive means no such curve, though single readings can be large; an effect the other way counts as inactive or inconclusive.

Key:
[1] = target: Retinoic acid receptor RXR-alpha (Homo sapiens) (UniProt P19793); assay: qHTS assay to identify small molecule agonists of the RXR signaling pathway (AID 1159527; calls by dose curve; further: nearly all actives have a fitted effect of over 35% in size; further: potency means the concentration at half of the fitted maximal effect)
Sequence of Retinoic acid receptor RXR-alpha (Homo sapiens) (P19793 whole entry, looked up): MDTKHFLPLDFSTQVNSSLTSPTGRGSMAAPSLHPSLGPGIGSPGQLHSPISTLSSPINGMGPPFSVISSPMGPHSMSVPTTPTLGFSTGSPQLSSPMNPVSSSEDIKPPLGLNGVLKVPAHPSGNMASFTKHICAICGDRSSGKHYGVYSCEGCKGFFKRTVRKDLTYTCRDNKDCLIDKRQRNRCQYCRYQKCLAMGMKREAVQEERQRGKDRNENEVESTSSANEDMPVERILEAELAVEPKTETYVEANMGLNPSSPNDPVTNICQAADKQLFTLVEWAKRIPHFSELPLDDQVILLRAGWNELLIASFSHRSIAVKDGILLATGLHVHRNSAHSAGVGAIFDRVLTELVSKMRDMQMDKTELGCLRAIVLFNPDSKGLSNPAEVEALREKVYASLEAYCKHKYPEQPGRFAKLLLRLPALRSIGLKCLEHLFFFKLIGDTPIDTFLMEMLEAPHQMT
Outline: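 Read-out: beta-lactamase FRET ratio (405 nm excitation, 460 and 530 nm emission) after 2 hr substrate loading at room temperature. Cells were RXR-alpha-UAS-bla HEK 293T treated with compounds for 16 hr in 2% charcoal-stripped FBS medium.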

[2] = qHTS assay to identify small molecule agonists of the RXR signaling pathway - cell viability counter screen (AID 1159529); further: series mostly up to about 77 µM; nearly all actives have a fitted effect of over 50% in size
Outline: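 HEK 293T RXRa-bla cells, 2% CS-FBS; 5 h settle; cpd 16 h 37 C, 5% CO2; CellTiter-Glo 30 min RT, luminescence. Tetraoctyl ammonium bromide as positive control.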

[3] = qHTS assay to identify small molecule antagonists of the retinoid acid receptor (RAR) signaling pathway - cell viability counter screen (AID 1159551); further: nearly all actives have a fitted effect of over 35% in size
Outline: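 C3RL4 RARE-luciferase line; cpds + retinol 1 uM final, 6 h, 37 C/5% CO2; CellTiter-Glo ATP luminescence, 30 min RT.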

[4] = qHTS assay to identify small molecule antagonists of the retinoic acid receptor (RAR) signaling pathway (AID 1159552; further: nearly all actives have a fitted effect of over 50% in size)
Outline: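 Cells of the C3RL4 line were seeded, incubated overnight, then dosed with compounds in DMSO followed immediately by retinol (1 uM final). Six hours later luciferase detection reagent went in; signal was measured after 30 min at RT.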

[5] = qHTS assay to identify small molecule agonists of the retinoic acid receptor (RAR) signaling pathway (AID 1159553)
Outline: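 RARE-luc C3RL4 cells; overnight attachment 37 C/5% CO2; compound (DMSO) 6 hr; luciferase reagent, 30 min RT; luminescence read-out.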

SMILES	Potency [1]	Potency [2]	Potency [3]	Potency [4]	Potency [5]
CC(Cl)C(C)Cl (stereo not drawn)	inactive	inactive	inactive	inactive	–
CC/C(=N\OC/C=C/Cl)C1=C(O)CC(C2CCOCC2)CC1=O (stereo not drawn)	inactive	inactive	inactive	–	–
CCn1cc[n+](C)c1	inactive and 19.8 µM (active)	inactive	inactive	–	–
C=CC(C)=O	inactive	inactive	inactive	–	–
C=CC(=O)OCCCCO	inactive	inactive	–	–	–
Cc1ccccc1CCl	inactive	inactive	inactive	inactive	inactive
Clc1cc(C(Cl)(Cl)Cl)cnc1Cl	inactive	inactive	inactive	inactive	–
ClP(Cl)(Cl)(Cl)Cl	inactive	inactive	inactive	–	–
CCCCNP(N)(N)=S	inactive	inactive	inactive	–	–
Cl/C=C\C[N+]12CN3CN(CN(C3)C1)C2	inactive	inactive	inactive	–	–
C=CC(=O)OCC(C)C	inactive	inactive	inactive	–	–
O=C(O)CC(Cl)C(=O)O (stereo not drawn)	inactive	inactive	inactive	inactive	–
Nc1ccc([N+](=O)[O-])cc1[N+](=O)[O-]	inactive	inactive	inactive	–	–
CCCCCCCCCCOC(=O)c1ccccc1C(=O)OCCCCCCCCCC	inactive	inactive	inactive	–	–
CCC(COC(=O)c1cc(OC)c(OC)c(OC)c1)(c1ccccc1)N(C)C (stereo not drawn)	inactive	inactive	–	–	–
O=S(=O)(Cl)c1ccccc1	inactive	inactive	inactive	inactive	inactive
Cn1sc(Cl)cc1=O	inactive	inactive	inactive	inactive	inactive
CC(Cl)Cl	inactive	inactive	inactive	inactive	inactive
